Laboratory results reported in PubChem BioAssay (NCI).
This is part of a sample that, as a whole, favours compounds with a hit. Of some 83,000 tested, about 20% had one in any assay.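 The test compound was applied at a single concentration to cells in 96-well plates for 48 hours, and percent growth was recorded.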 Calls of active or inactive are those of the source.

What follows are compounds tested on HL-60(TB) leukemia (assay: NCI-60 one-dose screen, 48 h (100 = growth as untreated, 0 = no growth, -100 = all killed)). Conditions: 10 µM unless noted.
Procedure: Growth inhibition of the HL-60(TB) human tumor cell line is measured as a screen for anti-cancer activity. Cells are grown in 96 well plates and exposed to the test compound for 48 hours. Compounds are tested at a single concentration, which is 10^-5 M for most compounds. The reported endpoint is percent growth (GI% or GIPRCNT), where numbers from 0 - 100% represent growth inhibition, and numbers from -100% - 0 represent cell death. For example, a value of 40 represents 60% growth inhibition. A value of 0 means no net growth occurred over the course of the experiment. A value of -40 indicates 40% of cells at the beginning of the experiment died by the end of the experiment. A value of -100 means all cells are dead at the end of the experiment.
NCI-60 Human Tumor Cell Lines Screen was performed using the standard one-dose NCI protocol, which is described in more detail at https://dtp.cancer.gov/discovery_development/nci-60/default.htm.
Compounds with GIPRCNT values below 10 were considered active. Activity score was based on GIPRCNT using the following formula: […]
Score is 0 for GIPRCNT values of 100 or above, 50 for GIPRCNT values of 0, and 100 for GIPRCNT values of -100.

**Q.** How did the growth turn out when Cc1cc(=O)n2nc(-c3cn(C)c4ccc(Cl)cc34)sc2n1 was run?
**A.** Its growth is 92.5% (inactive).

**Q.** For C/C=C/[C@@H]1C=C[C@@H]2C[C@H](C)CC[C@H]2[C@]1(C)/C(O)=C1/C(=O)[C@H](CO)N(C)C1=O, which growth is on record?
**A.** Its growth is 62.7% (inactive).

**Q.** CNC(=O)c1cc(-n2ccc3cc(NC(=O)Nc4ccc(N5CCN(C)CC5)c(C(F)(F)F)c4)ccc32)ccn1 was tested. Which growth did it give?
**A.** Its growth is 65.8% (inactive).

**Q.** Which growth does the source give for CN(C)CCN(C)c1ccc2ncc(C#Cc3cncc(C(=O)Nc4ccc(CN5CCN(C)CC5)c(C(F)(F)F)c4)c3)n2n1 here?
**A.** Its growth is 36.5% (inactive).

**Q.** How did the growth turn out when Cn1cc(-c2nnc(N)nc2-c2c[nH]c3ccc(Br)cc23)c2cc(Br)ccc21 was run?
**A.** Its growth is 90.8% (inactive).

**Q.** CN1c2ccccc2Sc2cc(/C=N/Nc3ccnc4cc(Cl)ccc34)ccc21 was tested. Which growth did it give?
**A.** The growth was 77.1% (inactive).

**Q.** With COc1cc2oc(-c3cccc(NC(=O)c4cc(N)ccc4Cl)c3)cc(=O)c2c(OC)c1OC as the compound, how does the growth read?
**A.** The growth was 99.7% (inactive).

**Q.** Cc1[nH]c(C(=O)Nc2ccccc2OCc2cccc(C(=O)NCCN)c2)cc1Cl was tested. Which growth did it give?
**A.** The growth was 89.6% (inactive).

**Q.** With CC1(C)CC[C@]2(C(=O)NCCCCCCN(CCCN)CCCN)CC[C@]3(C)C(=CC[C@@H]4[C@@]5(C)CC[C@H](O)C(C)(C)[C@@H]5CC[C@]43C)[C@@H]2C1 as the compound, how does the growth read?
**A.** The growth was 99.1% (inactive).

**Q.** For C/C(=N\NC(=S)Nc1ccc(Br)cc1)c1cc2ccccc2oc1=O, which growth is on record?
**A.** The growth was 1.53% (active).

**Q.** Which growth does the source give for O=c1oc2ccc(-c3ccc(F)cc3F)cc2c(=O)n1-c1ccc(Br)cc1F here?
**A.** Its growth is 58.8% (inactive).

**Q.** How did the growth turn out when CC(Nc1c(C#N)cnc2ccc(-c3cncc(-c4n[nH]c(=O)o4)c3)cc12)c1ccccc1 (stereo not given) was run?
**A.** Its growth is 14.9% (inactive).

**Q.** O=C(CCCCCCN1CC(=O)N2[C@@H](c3ccc(Cl)s3)c3[nH]c4ccccc4c3C[C@H]2C1=O)NO was tested. Which growth did it give?
**A.** The growth was 1.42% (active).

**Q.** How did the growth turn out when O=C(NNc1nc2cc(F)ccc2n2cccc12)c1ccncn1 was run?
**A.** Its growth is -4.33% (active).

**Q.** With O=C(/C=C1\C=CN(CCCCCCF)c2ccccc21)n1ccc2ccccc21 as the compound, how does the growth read?
**A.** Its growth is 109% (inactive).

**Q.** Which growth does the source give for NS(=O)(=O)c1ccc(Nc2nc(N/N=C/c3ccc(Cl)cc3)nc(Nc3ccccc3)n2)cc1 here?
**A.** Its growth is 72.5% (inactive).

**Q.** With COc1ccc(/C=N/Nc2ccnc3cc(Cl)ccc23)cc1Cl as the compound, how does the growth read?
**A.** Its growth is -37.5% (active).

**Q.** How did the growth turn out when O=C(Nc1ccc(N=Cc2c(O)[nH]c3ccccc23)cc1)Nc1ccc(S(=O)(=O)Nc2ncccn2)cc1 was run?
**A.** Its growth is 117% (inactive).

**Q.** Which growth does the source give for COc1c(N2CC3CCCNC3C2)c(F)cc2c(=O)c(C(=O)N/N=C/c3ccc(F)cc3)cn(C3CC3)c12 (stereo not given) here?
**A.** The growth was 72.8% (inactive).

**Q.** For CCC(=O)Nc1cc(Nc2cc(NC3CC3)n3ncc(C#N)c3n2)ccc1C, which growth is on record?
**A.** Its growth is 5.84% (active).

**Q.** O=C(COc1ccc(/C=C2\C(=O)Nc3ccc(Cl)cc32)cc1)Nc1ccc(Cl)cc1 was tested. Which growth did it give?
**A.** Its growth is 57.6% (inactive).

**Q.** How did the growth turn out when C#Cc1nc(C2=C(C)C(=O)/C(=N/OC(C)=O)C2)cs1 was run?
**A.** The growth was 20.4% (inactive).

**Q.** For Oc1ccc(CSc2nnc(-c3ccc(Br)cc3)n2-c2ccccc2)c2cccnc12, which growth is on record?
**A.** Its growth is 27.5% (inactive).

**Q.** How did the growth turn out when NC(=O)c1c(NC(=O)c2ccccc2C(F)(F)F)sc2c1CCC(=O)C2 was run?
**A.** The growth was 1.97% (active).

**Q.** Which growth does the source give for O=C1c2c(c3c4cc(Br)ccc4[nH]c3c3ccc4ccccc4c23)C(=O)N1CCN1CCNCC1 here?
**A.** The growth was 62.3% (inactive).

**Q.** With N#Cc1cccc(CN2CCC3=C(C2)C(=O)N(Cc2ccc(Cl)cc2)C2=NCCCN23)c1 as the compound, how does the growth read?
**A.** The growth was 11.7% (inactive).

**Q.** How did the growth turn out when CS(=O)(=O)Nc1cc(-c2ccc3ncc(C#N)c(NCc4ccccc4F)c3c2)cnc1Cl was run?
**A.** The growth was 5.25% (active).

**Q.** Cc1ccc(/C=C/c2nn3c(-c4ccco4)nnc3s2)cc1C was tested. Which growth did it give?
**A.** Its growth is 91.4% (inactive).

**Q.** NC1C2CCC1CN(c1cnc(C(=O)Nc3cc(F)cc4cccnc34)cn1)C2 (stereo not given) was tested. Which growth did it give?
**A.** Its growth is 9.98% (active).

**Q.** Which growth does the source give for CCCCCc1ccc(S(=O)(=O)Nc2cc(-c3csc(NC(=O)CN4CCN(C)CC4)n3)ccc2OC)cc1 here?
**A.** Its growth is -52.4% (active).

**Q.** Which growth does the source give for COc1cc(NC(=O)Nc2cccc(-c3cc(=O)c4c(OC)c(OC)c(OC)cc4o3)c2)cc(OC)c1OC here?
**A.** The growth was 45% (inactive).

**Q.** Which growth does the source give for COc1cc(/C=C/C(=O)c2ccc(N3CCN(C)CC3)cc2)ccc1F here?
**A.** Its growth is 50% (inactive).

**Q.** Which growth does the source give for O=C1Nc2ccc(Cl)cc2/C1=C/c1ccc(OCc2ccc(F)cc2)cc1 here?
**A.** Its growth is 94.6% (inactive).

**Q.** With CNC(=O)c1cc(N2CCc3cc(NC(=O)Nc4ccc(N5CCN(C)CC5)c(C(F)(F)F)c4)ccc32)ccn1 as the compound, how does the growth read?
**A.** Its growth is 79% (inactive).

**Q.** O=C(Nc1cccc(Cl)c1)Nc1nc2cc([N+](=O)[O-])ccc2o1 was tested. Which growth did it give?
**A.** The growth was 52.7% (inactive).

**Q.** For Fc1ccc(-c2cn3c(-c4c[nH]c5ccc(Br)cc45)csc3n2)cc1, which growth is on record?
**A.** Its growth is 104% (inactive).

**Q.** How did the growth turn out when C=CCn1c(SCC(=O)Nc2cccc(C(=O)/C=C/c3ccc(Cl)cc3)c2)nc2ccccc2c1=O was run?
**A.** The growth was 103% (inactive).

**Q.** Which growth does the source give for COc1cc(/C=N/Nc2ccnc3cc(Cl)ccc23)cc(OC)c1O here?
**A.** Its growth is -44.6% (active).

**Q.** Which growth does the source give for C=CCn1c(SCC(=O)c2ccc(OC)cc2)nnc1-c1ccc(OC)cc1 here?
**A.** The growth was 90.8% (inactive).

**Q.** How did the growth turn out when O=C(C[n+]1ccnc2ccccc21)c1ccc(O)c(O)c1 was run?
**A.** Its growth is -24.7% (active).
